Potency data for 105 molecules are collected here from PubChem BioAssay AID686979 (National Center for Advancing Translational Sciences (NCATS), 2013).

Values joined by “and” are separate entries in the source; they are usually repeats but may differ in a detail not shown here. Equal values may be shown once. The whole screen tested about 420,000 compounds, of which about 50,000 (12%) were called active. Where a call stands in place of a potency, no number is given. Not shown: some 26% with an inconclusive outcome. Calls follow the shape of the dose curve; as a rule, active = well fitted inhibition curve with a large enough effect; inconclusive = small, poorly fitted or top-dose-only effect; inactive = flat fitted curve, though single readings scatter. The full list was thinned out, with actives kept by preference. Where a structure was tested more than once in an assay, its records may differ in their call.
Potency is read from the fitted curve at half-maximal effect.

The test in a line: qHTS for Inhibitors of human tyrosyl-DNA phosphodiesterase 1 (TDP1): qHTS in cells in presence of CPT. Also: nearly all actives have a fitted effect of over 55% in size. The following applies: chicken DT40 Tdp1-/-;hTDP1 cells + 20 nM CPT, ATP luminescence, 48 h; series mostly up to 46.2 µM. The procedure, abridged: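 Chicken DT40 Tdp1-/- cells stably complemented with human TDP1 were seeded at 400 cells/well in medium containing 20 nM camptothecin, exposed to pin-transferred compounds, and grown at 37 °C for at least 48 hr. Viability was read as ATP luminescence.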
(In general: In qHTS, concentration-response curves come from the screen itself.)
For the molecule `O=C(CNC(=O)OCc1ccccc1)NC1CCCCNC1=O` (stereo not given), the Potency entry is “inactive”.
The same measure for `Cc1cccc(C(=O)NCC(=O)OCC(=O)N(C)CC(=O)Nc2ccccc2Cl)c1`: “inactive”; for `CC(=O)O[C@H]1CC[C@@]2(C)[C@@H](CC[C@@H]3[C@@H]2CC[C@]2(C)[C@@H](C(C)(C)O)C[C@@H]32)C1`: “inactive”.
The same measure for `CCCCNC(=O)CSc1nc2ccc(NC(=O)CSc3nnc(COc4ccccc4C)n3C)cc2s1`: “inactive”.
Take `CC1=C(C(=O)N2CCOCC2)CC(CC(=O)NCc2ccco2)C(=O)N1Cc1ccc(F)cc1` (stereo not given): the Potency result was “inactive”.
For the molecule `CCNC(=O)COc1cc(C)c(Br)c(C)c1`, the Potency entry is “inactive”.
To `COc1ccc(OC)c(NC(=O)C2CCCN2S(=O)(=O)c2ccc3c(c2)CC(C)N3C(C)=O)c1` (stereo not given) belongs 20.6 µM (active).
Regarding `O=C(c1cccs1)N1C[C@H](n2cc(C3CC3)nn2)[C@@H](O)C[C@@H]1c1ccccc1`, the Potency result is “inactive”.
As for `Cc1ccc(NC(=O)Nc2cccc(C(F)(F)F)c2)nc1`, the Potency entry is “inactive”.
Regarding `Cc1ccc(S(=O)(=O)NC(=O)c2cccc(C)c2)cc1`, the Potency entry is “inactive”.
As for `CSc1ccccc1OCc1cc(C(=O)N2C[C@H]3CC[C@H]2C3)no1`, the Potency result is “inactive”.
On to `CCc1c(C)sc(NC(=O)C2c3ccccc3Oc3ccccc32)c1C(=O)OC(C)C`, for which the Potency result is “inactive”.
Turning to `O=C(CC(NCc1cccnc1)C(=O)O)Nc1ccc(O)cc1` (stereo not given), the Potency result is “inactive”.
For `CC(=O)c1ccc(NC(=O)CSc2nnc(NC(=O)Nc3ccccc3)s2)cc1`, the Potency result is “inactive”.
Regarding `Oc1cccc(/C=N/Nc2ccc(Cl)nn2)c1O`, the Potency was 0.092 µM (active).
To `CN(Cc1nc2ccccc2s1)C(=O)c1ccc(F)cc1` belongs “inactive”; to `Cc1ccccc1CN1CCC(CNC(=O)c2cc3ccc4cccnc4c3[nH]2)CC1`, 16.4 µM (active).
As to `O=C(NN1C(=O)C2CCCCC2C1=O)c1ccco1` (stereo not given), the Potency entry was “inactive”.
In the case of `Cc1cc2oc(=O)cc(CN(C)Cc3ccccc3)c2cc1Cl`, the Potency entry is “inactive”.
With `CCOc1ccccc1NC(=O)C1=C(C)Nc2ncnn2C1c1ccc(NC(C)=O)cc1` (stereo not given), the Potency entry was “inactive”.
Regarding `Cc1ccc(C(=O)Nc2ccc3c(c2)OCCO3)cc1S(=O)(=O)N1CCOCC1`, the Potency result was “inactive”.
As to `N#Cc1ccc(OCC(=O)NC(=O)NC2CCS(=O)(=O)C2)cc1` (stereo not given), the Potency result was “inactive”.
Turning to `CC(=O)N1CCc2c(sc(NC(=O)CCS(=O)(=O)c3ccccc3)c2C#N)C1`, the Potency is 20.6 µM (active).
As for `CC(C)(C)CN1C(=O)C(=O)NC[C@H]1Cc1cccc2ccccc12`, the Potency entry was “inactive”.
`COC(=O)c1onc(-c2c(OC)cc(OC)cc2OC)c1C(=O)OC`: the Potency result is “inactive”.
Take `COc1cc(OC)cc(-c2c(C#Cc3ccsc3)c3cc(-c4ccc(OC)cc4F)ccc3n2C)c1`: the Potency entry was “inactive”.
To `CCN([C@H](CO)C(C)C)S(=O)(=O)c1ccccc1Br` belongs “inactive”.
In the case of `O=C(NCC(c1ccc(Cl)cc1)N1CCOCC1)c1ccccc1F` (stereo not given), the Potency was 16.4 µM (active).
On to `Cc1cc(NC(=O)CSCc2nc(-c3cccc(Cl)c3)oc2C)no1`, for which the Potency entry is “inactive”.
Regarding `COc1ccc2[nH]c(=S)cc(C)c2c1`, the Potency result was “inactive”.
The same measure for `CC(NC(=O)c1ccco1)C(=O)Nc1nc(-c2ccccn2)cs1` (stereo not given): 5.8 µM (active).
Take `CCOC(=O)N1CCN(Cc2nc(N)nc(Nc3ccc(C)cc3)n2)CC1`: the Potency result was “inactive”.
For the molecule `C=CCN(c1ccc(Cl)cc1)S(=O)(=O)c1cccc(C(=O)OCC(=O)N(C)C)c1`, the Potency entry was “inactive”.
In the case of `C/C(=N\NC(=S)NCc1ccccc1)C1CCCCC1`, the Potency is 6.51 µM (active).
Consider `Cc1nc2sc(C(c3ccco3)N3CCOCC3)c(O)n2n1` (stereo not given), for which the Potency entry was “inactive”.
As to `Cc1cc(/C=C2\SC(=Nc3ccc(N4CCOCC4)cc3)N(C)C2=O)c(C)n1-c1cccnc1`, the Potency entry is “inactive”.
The same measure for `CC(=O)Nc1ccc(OCC(O)CN2CCN(c3ccccc3Cl)CC2)cc1` (stereo not given): “inactive”; for `Cc1cc2nc(C)n(CCCNC(=O)Nc3ccccc3)c2cc1C`: “inactive”.
Turning to `COCCn1c(-c2ccc(OC)c(OC)c2)nc2ccccc21`, the Potency entry is “inactive”.
To `CC(C)NC(=S)NN=C1CCCCCCCCCCC1` belongs 13 µM (active).
Consider `CCCC(=O)Nc1ccc2c(c1)nc(CCNC(=O)c1ccco1)n2C`, for which the Potency entry was “inactive”.
As to `CC(=O)c1c(C)n(S(=O)(=O)c2ccc(Cl)cc2)c2ccc(NS(=O)(=O)c3ccc(Cl)cc3)cc12`, the Potency was 10.3 µM (active).
For `CCN(CC(=O)NCc1ccc(F)cc1)S(=O)(=O)c1ccc(Cl)s1`, the Potency entry is “inactive”.
With `Cc1cccc(-c2noc(-c3ccc(F)cc3)n2)c1`, the Potency result is “inactive”.
For `O=C(NCCC1=CCCCC1)C1CCN(Cc2cnn(-c3ccccc3)c2-n2cccc2)CC1`, the Potency was 23.1 µM (active).
As to `COc1ccccc1CNC(=O)c1cc(-c2cc(F)ccc2OC)n[nH]1`, the Potency entry is “inactive”.
For the molecule `Fc1ccccc1/C=N/n1c(-c2cccnc2)n[nH]c1=S`, the Potency entry is “inactive”.
As to `COC(=O)/C=C\C(=O)Nc1cccc([N+](=O)[O-])c1`, the Potency is 1.03 µM (active).
Regarding `Cc1cc(C(=O)CC#N)c(C)n1-c1c(C)n(C)n(-c2ccccc2)c1=O`, the Potency entry is “inactive”.
As for `O=C(c1cccnc1)N1CCN(S(=O)(=O)c2cccs2)CC1`, the Potency result is “inactive”.
As to `CC(=O)c1ccc(OCCN2CCOCC2)cc1`, the Potency result is “inactive”.
In the case of `O=C1c2ccccc2C(=O)c2c1cccc2N1CCN(CCO)CC1`, the Potency result was “inactive”.
For the molecule `CCO[C@H]1OC(C(=O)NCc2ccccc2)=C[C@@H](c2coc3ccccc3c2=O)[C@@H]1CCCO`, the Potency was 23.1 µM (active).
With `CCC(C(=O)OC)n1cnc2c(oc3ccccc32)c1=O` (stereo not given), the Potency entry was “inactive”.
For the molecule `O=C(NC1CC1)C1=C[C@H](c2coc3ccccc3c2=O)C[C@H](OCCCCO)O1`, the Potency entry was “inactive”.
Consider `CCn1c(=O)c2cc(C(=O)Nc3cccc(C(C)=O)c3)sc2c2ccccc21`, for which the Potency entry is “inactive”.
To `CCc1nc2ccc(C(=O)N3CCN(c4cccc(Cl)c4)CC3)cc2nc1CC` belongs “inactive”.
For the molecule `Cc1ccccc1NC(=O)NNC(=O)OC(C)(C)C`, the Potency result is “inactive”.
For the molecule `COc1ccc(-c2cc(C(=O)N(C)CC(=O)Nc3ccccc3Cl)c3ccccc3n2)cc1OC`, the Potency was 20.6 µM (active).
In the case of `Cc1ccc(-c2noc(CC(c3ccccc3)c3ccccc3)n2)cc1`, the Potency entry was “inactive”.
As for `Cc1cccc(NC(=O)c2cccc(C(=O)Nc3cccc(C)c3C)n2)c1C`, the Potency result is “inactive”.
As to `CCOc1ccccc1Nc1ccc2nonc2c1[N+](=O)[O-]`, the Potency entry is “inactive”.
In the case of `COc1ccc(-c2noc(-c3ccc(N4CCN(c5ccccc5)CC4)c([N+](=O)[O-])c3)n2)cc1OC`, the Potency is 23.1 µM (active).
Consider `O=C(NN1C(=O)C2C3C=CC(C4CC34)C2C1=O)c1ccc(Cl)cc1` (stereo not given), for which the Potency result was “inactive”.
Regarding `O=C(c1ccco1)N1CCC2(CC1)CCN(c1ncccn1)CC2`, the Potency result was “inactive”.
Consider `O=C(Nc1cccc(F)c1)[C@@H]1CCCN1`, for which the Potency entry was “inactive”.
With `CC(=O)Nc1ccc(S(=O)(=O)NNC(=O)CCc2ccccc2)cc1`, the Potency result is “inactive”.
Take `CCOc1ccc(NC(=O)c2cc(C)nc3ccccc23)cc1`: the Potency entry is “inactive”.
In the case of `O=C(Nc1nnc(Cc2ccc(Cl)cc2)s1)c1cccnc1`, the Potency result was “inactive”.
The same measure for `CCC(=O)Nc1ccc2nn(-c3ccc(F)cc3)nc2c1`: “inactive”; for `O=C(Nc1ccc2c(c1)OCCO2)C1c2ccccc2OCC(=O)N1Cc1ccccn1` (stereo not given): “inactive”.
The same measure for `O=C(CN1CCN(S(=O)(=O)/C=C/c2ccccc2)CC1)Nc1ccc(N2CCOCC2)cc1`: “inactive”; for `Cc1ccc(CC2C(=O)N(c3ccc(F)cc3)C(=O)C2C)cc1` (stereo not given): “inactive”.
To `CCN(CC)S(=O)(=O)c1ccc(NC(=O)CN(c2cccc(F)c2)S(C)(=O)=O)cc1` belongs “inactive”; to `Cc1ccsc1/C=N/n1c(=S)[nH]nc(C)c1=O`, 16.4 µM (active); to `COc1cc(OC)c(NC(=O)Cc2ccc(-n3c(C)nc4cccnc43)cc2)cc1Cl`, 23.1 µM (active).
As for `COc1ccc(C(=O)O)cc1S(=O)(=O)NC1CCN(Cc2ccccc2)CC1`, the Potency entry was “inactive”.
For the molecule `Cc1ccc(O)c(NC(=O)CCS(=O)(=O)c2nc(-c3ccc4c(c3)OCO4)cc(C(F)(F)F)n2)c1`, the Potency is 8.2 µM (active).
Consider `O=C(COC(=O)c1ncc(Cl)c(Cl)c1Cl)NCc1cccs1`, for which the Potency result is “inactive”.
Turning to `CCOc1ccc(OCC(=O)Nc2c3c(nn2C(C)(C)C)CS(=O)(=O)C3)cc1`, the Potency result was “inactive”.
For the molecule `N=c1n(Cc2ccc(Cl)cc2)c2ccccc2n1CC(O)c1ccco1` (stereo not given), the Potency was 7.31 µM (active).
As for `Cc1ccc(C)c(NC(=O)Cn2ccn(-c3ccc(F)cc3)c(=O)c2=O)c1`, the Potency entry is “inactive”.
To `COc1cccc(/C=C2\C=C(c3ccc(C)cc3)OC2=O)c1OC(C)=O` belongs “inactive”; to `Nc1ccccc1N`, “inactive and 4.86 µM (active)”; to `O=C(c1cc(COc2ccc(F)cc2F)on1)N1CCOCC1`, “inactive”.
Take `CC1CC(=O)N(CC(=O)Nc2cccc(Cl)c2)c2ccccc2S1(=O)=O` (stereo not given): the Potency result was “inactive”.
The same measure for `COc1ccc(OC)c(NC(=O)c2ccc3c(c2)CCN3S(C)(=O)=O)c1`: “inactive”; for `NS(=O)(=O)c1ccc(CCNS(=O)(=O)c2cccc3cccnc23)cc1`: “inactive”.
For the molecule `CCOC(=O)c1cccc(NC(=O)c2ccc(F)cc2F)c1`, the Potency result is “inactive”.
For `O=C(Nc1cc(S(=O)(=O)N2CCOCC2)ccc1OCC(F)(F)F)c1ccc(N2CCCC2=O)cc1`, the Potency entry was “inactive”.
For `CCCNC(=O)c1cc(C2CCCCN2C(=O)OC)on1` (stereo not given), the Potency entry is “inactive”.
To `CCN1CCN(C(=O)Cn2nc(C)n3c(cc4c(OC)cccc43)c2=O)CC1` belongs “inactive”; to `COC(=O)c1ccccc1NC(=S)NC(=O)c1ccccc1F`, “inactive”; to `CCCCOc1ccc(C(=O)NCC(=O)OCC(=O)N2CCN(S(=O)(=O)c3ccc(C)cc3C)CC2)cc1`, “inactive”.
For the molecule `COc1ccc(C(=O)NCc2ccccc2C)cc1S(=O)(=O)NC1CCCC1`, the Potency entry was “inactive”.
Take `CCOC(=O)c1cnc(-n2nc(C)cc2C)nc1Nc1cccc(C(C)=O)c1`: the Potency is 16.4 µM (active).
Turning to `CCOC(=O)N1CCN(C(=O)CN(c2ccc(C)c(C)c2)S(=O)(=O)c2ccccc2)CC1`, the Potency entry was “inactive”.
To `Cc1nn(CC(=O)Nc2ccc(F)cc2)c(=O)c2ccccc12` belongs “inactive”; to `Cc1ccccc1CNC(=O)CCCn1nc(C)c2sc3ccccc3c2c1=O`, 18.4 µM (active).
Turning to `COc1ccc(CN2CC(C(=O)NC3CCCCC3)CC2=O)cc1` (stereo not given), the Potency entry is “inactive”.
To `CC1CC(C)CN(CCOc2cccc3ccccc23)C1` (stereo not given) belongs “inactive”; to `S=C(NNC(=S)NC1CC2CCC1C2)NC1CC2C=CC1C2` (stereo not given), “inactive”.
`COc1ccccc1CN1CC2(CCN(S(=O)(=O)c3ccccc3)CC2)C1`: the Potency entry was “inactive”.
As for `CC(C)(O)C#Cc1ccc(CNC[C@H]2O[C@@H](n3cnc4c(=O)[nH]c(N)nc43)[C@H](O)[C@@H]2O)s1`, the Potency entry is “inactive”.
Take `CC(=O)c1nn(-c2cccc(C(F)(F)F)c2)c(=O)[nH]c1=O`: the Potency result was “inactive”.
